The source of these data is ChEMBL document CHEMBL3433997, “St. Jude Leishmania screening dataset” (2016).

Common to all, as to format: functional
The target of assay [1] is Solute carrier family 2, facilitated glucose transporter member 1 (Homo sapiens) (UniProt P11166). In words: ST_JUDE_LEISH: Cytotoxicity at 2uM final concentration against transgenic Leishmania Mexicana promastigotes LmGLUT1 that are glucose transport deficient and complemented with the human glucose transporter GLUT1. Activity is measured by DNA content using SYBR green in vitro.

Assay [2] has as its target Hexose transporter 1 (Plasmodium falciparum) (UniProt O97467). Nature of the assay: ST_JUDE_LEISH: Cytotoxicity at 2uM final concentration against transgenic Leishmania Mexicana promastigotes LmPfHT that are glucose transport deficient and complemented with the Plasmodium falciparum hexose transporter. Activity is measured by DNA content using SYBR green in vitro.
Assay [3] concerns the target Glucose transporter (Leishmania mexicana) (UniProt O61059). In words: ST_JUDE_LEISH: Cytotoxicity at 2uM final concentration against transgenic Leishmania Mexicana promastigotes LmGT2 that are glucose transport deficient and complemented with the L. Mexicana glucose transporter 2. Activity is measured by DNA content using SYBR green in vitro.

Chain of Solute carrier family 2, facilitated glucose transporter member 1 (Homo sapiens) (P11166 whole entry): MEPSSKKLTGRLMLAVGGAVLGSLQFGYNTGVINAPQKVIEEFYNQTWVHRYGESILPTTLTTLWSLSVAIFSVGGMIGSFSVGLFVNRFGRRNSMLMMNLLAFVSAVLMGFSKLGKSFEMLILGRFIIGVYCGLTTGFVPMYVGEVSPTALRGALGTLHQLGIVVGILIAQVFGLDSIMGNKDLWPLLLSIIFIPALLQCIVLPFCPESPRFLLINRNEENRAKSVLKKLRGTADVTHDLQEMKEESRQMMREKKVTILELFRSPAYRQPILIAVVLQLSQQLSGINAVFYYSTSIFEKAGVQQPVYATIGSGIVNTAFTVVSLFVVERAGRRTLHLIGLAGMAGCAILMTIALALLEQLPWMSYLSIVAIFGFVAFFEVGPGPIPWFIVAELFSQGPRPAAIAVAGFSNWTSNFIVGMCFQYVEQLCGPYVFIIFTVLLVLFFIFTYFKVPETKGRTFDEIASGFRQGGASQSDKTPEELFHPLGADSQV

A word on the inhibition: it is the drop in the measured response relative to a control, in per cent. Regarding `Cc1cc(N2CCCC2)nc(Nc2ccc(NC(=O)c3ccc4c(c3)OCO4)cc2)n1`, the values for the inhibition in assay [1], in assay [2] and in assay [3] were 13.5%, 3.61% and 5.78%, respectively.
`O=C(NC1CCCc2ccccc21)[C@@H]1CCCN1C(=O)c1ccc(O)c(-c2cccc([N+](=O)[O-])c2)c1` (some centres not stated): the inhibition in assay [1] was 2.69%; in assay [2], 1.92%; in assay [3], 2.82%.
`COc1ccc(-c2c(C(F)(F)F)nn(C)c2NC(=O)Nc2ccc(F)cc2F)cc1`: the inhibition in assay [1] was -1.15%; in assay [2], -0.84%; in assay [3], 1.24%.
Regarding `Oc1ccc(Cl)c2c1C(c1ccccc1)=NCC2`, the values for the inhibition in assay [1], in assay [2] and in assay [3] were -1.17%, -0.25% and 1.69%, respectively.
Regarding `COc1cc(F)c2nccc([C@@H](O)CN3CCC(NCc4nc5cccc(F)c5[nH]4)CC3)c2c1`, the inhibition in assay [1] was determined as 6.27%; in assay [2] it was 0.25%; in assay [3], 3.66%.
For the compound `COc1ccc2nccc([C@@H](O)CN3CCC(NCc4ccc5c(n4)NC(=O)CS5)C(F)C3)c2c1` (some centres not stated), the inhibition in assay [1] came out at 2.08%; in assay [2] it was 1.5%; in assay [3], 1.99%.
For `CCCCCCCCNc1c2ccc(Cl)cc2nc2ccc(OC)cc12`, in that order: 7.33%, 7.51% and 5.8%.
As to `Cc1nc(N)nc(N)c1-c1cc(Cl)c(N)c(Cl)c1`, the inhibition is -0.04% in assay [1], -0.43% in assay [2] and -1.52% in assay [3].
Regarding `O=[N+]([O-])c1ccc2nccnc2c1`, the inhibition was found to be 6.19% in assay [1], 5.71% in assay [2] and 6.9% in assay [3].
On to `CCCCOC(=O)C1=C(C)NC2=C(C(=O)CC(c3ccc(OC)c(OC)c3)C2)C1c1ccc(O)cc1` (configuration not stated), for which the inhibition worked out at 10.4% in assay [1], 1.48% in assay [2] and 3.3% in assay [3].
As for `O=C(/C=C/c1ccc(F)cc1)NC1CCC(CCN2CCCN(c3ccc(C(F)(F)F)cn3)CC2)CC1` (configuration not stated), the inhibition in assay [1] is 1.97%; in assay [2], -0.46%; in assay [3], -1.02%.
In the case of `Cc1cc(N/N=C/c2cccc([N+](=O)[O-])c2)c2ccccc2n1`, the values for the inhibition in assay [1], in assay [2] and in assay [3] were 1.39%, 1.27% and 4.98%, respectively.
`COc1cc(NC(=O)N2CCc3cc(OC)c(OCCN4CCCCC4)cc32)cc(C(F)(F)F)c1`: the inhibition is 12.9% in assay [1], 12.7% in assay [2] and 9.77% in assay [3].
`COc1cc2nc(N3CCC(CNC(=O)c4ccc(-c5cccc(C#N)c5)cc4)CC3)nc(N)c2cc1OC`: the inhibition in assay [1] is 3.6%; in assay [2], 2.28%; in assay [3], 2.21%.
Regarding `c1ccc2[nH]c(-c3ccc(-c4ccc(CN5CCN(CCN6CCOCC6)CC5)cc4)cc3)nc2c1`, the inhibition came to 11.2% in assay [1], 12.4% in assay [2] and 4.36% in assay [3].
For `O=C(Nc1ccc(F)cc1)NC1CCN(c2ccnc3cc(Cl)ccc23)C1` (configuration not stated), the inhibition was -0.37% in assay [1], -1.17% in assay [2] and -1.87% in assay [3].
Consider `Cc1c(C)n(C2CCCC2)c2ncnc(OC3CCN(CC(=O)NC4CC4)CC3)c12`, for which the inhibition worked out at 9.5% in assay [1], 6.34% in assay [2] and 7.75% in assay [3].
For the compound `COc1ccc(CNC(=O)Nc2cc3cc(-c4ccc(CN5CCCC5)cc4)ccc3n3c(C)nnc23)cc1`, the values for the inhibition in assay [1], in assay [2] and in assay [3] were 2.37%, 0.34% and 0.89%, respectively.
For the compound `FC(F)(F)c1ccc2c(NCCNc3ccnc4cc(C(F)(F)F)ccc34)ccnc2c1`, the inhibition in assay [1] stood at 2.33%; in assay [2], 0.31%; in assay [3], 0.92%.
`C=CCn1c(=N)c(C(=O)NCc2ccc(F)cc2)cc2c(=O)n3cccc(C)c3nc21`: the results for the inhibition in assay [1], in assay [2] and in assay [3] were 3.56%, 3.45% and 2.22%, respectively.
Turning to `FC(F)(F)COc1ccc2ccccc2c1CNCCCCCCNCc1c(OCC(F)(F)F)ccc2ccccc12`, the inhibition in assay [1] is 1.61%; in assay [2] it was 0.57%; in assay [3], -1.38%.
In the case of `CCCc1ccc(S(=O)(=O)NC2CCN(C(=O)Nc3ccc(I)cc3)CC2)cc1`, the values for the inhibition in assay [1], in assay [2] and in assay [3] were 5.43%, 5.51% and 5.03%, respectively.
In the case of `COc1ccc2nccc([C@@H](O)CN3CCC(NC(=O)/C=C/c4ccc(F)c5ccccc45)CC3)c2c1`, the inhibition in assay [1] came to 8.56%; in assay [2] it was 5.8%; in assay [3] it was 5.26%.
For `COc1ccc2ncc(F)c(CCN3CCC4(CC3)COC(c3cc5c(cn3)OCCO5)=N4)c2n1`, the inhibition is 10.3% in assay [1], 7.42% in assay [2] and -0.24% in assay [3].
The like results for `N#Cc1ccc(N2CCN(Cc3cccc(-c4ccc(-c5nc6ccccc6[nH]5)cc4)c3)CC2)nc1` were, in that order, 6.09%, 3.68% and -0.67%.
As for `OC(CNC1CCCCC1)Cn1c2ccc(I)cc2c2cc(I)ccc21` (configuration not stated), the inhibition in assay [1] was found to be 0.77%; in assay [2], 1.51%; in assay [3] it was 1.17%.
For `Cc1cc(N[C@@H](CC(C)C)C(=O)NCc2cccc(F)c2)nc(NCC2CCCCC2)n1`, the inhibition in assay [1] came to 5.8%; in assay [2], 4.61%; in assay [3], 2.2%.
In the case of `NC(=O)c1ccccc1OCC(=O)Nc1cccc(-c2ccc(-c3nc4cc(C(F)(F)F)ccc4[nH]3)cc2)c1`, the inhibition was 4.44% in assay [1], 3.99% in assay [2] and 2.79% in assay [3].
Regarding `N#Cc1cccc(Nc2cc(C(F)(F)F)nc(Nc3ccccc3)n2)c1`, the inhibition in assay [1] turned out to be 15.4%; in assay [2], 11.3%; in assay [3], 6.45%.
Turning to `CN1CCCN(c2ccnc3cc4c(cc23)N(C(=O)c2ccc(Cl)c(Cl)c2)CC4)CC1`, the inhibition in assay [1] was found to be 0.8%; in assay [2], 1.89%; in assay [3] it was 1.54%.
On to `CCN(CC)CCCC(C)Nc1ccnc2ccc(-c3ccccc3)cc12` (configuration not stated), for which the inhibition is -0.2% in assay [1], -0.17% in assay [2] and 1.04% in assay [3].
On to `N#Cc1ccc(N2CCN(Cc3ccc(-c4ccc(-c5nc6cc(C(F)(F)F)ccc6[nH]5)cc4)cc3)CC2)nc1`, for which the inhibition in assay [1] was 2.63%; in assay [2], 4.69%; in assay [3], 1.55%.
Take `Cc1ccc(Cn2ncc(N3CCC(N)CC3)c(Cl)c2=O)cc1NC(=O)Nc1ccc(-c2ccccc2)cc1`: the inhibition in assay [1] is 14.2%; in assay [2], 12.3%; in assay [3], 11.9%.
With `COc1ccc(CN2CCC(NCc3cccc(C(F)(F)F)c3)CC2)cc1`, the inhibition worked out at 13.2% in assay [1], 4.48% in assay [2] and 9.6% in assay [3].
